As a reminder, the Inhibition is the percentage by which the read-out fell short of the control. Read a high Inhibition as a strong effect.

Common to all, as to assay type: functional
Test [1] deals with Plasmodium falciparum. Put plainly: GSK_TCMDC: Inhibition of Plasmodium falciparum 3D7 in whole red blood cells, using parasite LDH activity as an index of growth. Test compounds present at 2uM.
The test system of test [2] is Plasmodium falciparum. The test is described as follows: GSK_TCMDC: Inhibition of Plasmodium falciparum Dd2 in whole red blood cells, using parasite LDH activity as an index of growth. Test compounds present at 2uM.
A further test has as its system HepG2. The test is described as follows: GSK_TCMDC: Percent inhibition of human HepG2 cell line. Test compounds present at 10uM.

For the compound `COc1ccc2ccccc2c1C=NN=c1cc(C)[nH]c2cc(C(F)(F)F)ccc12`, the Inhibition in the test on Plasmodium falciparum [1] was found to be 92%; with Plasmodium falciparum [2], 4%; in the test with HepG2, 1%.
The like results for `COc1ccc(NC(=O)[C@H](CC(C)C)Nc2cc(C)nc(NCCc3cccs3)n2)cc1.O=C(O)C(F)(F)F` were, in that order, 100%, 68% and 5%.
The matching figures for `CCOC(=O)c1c(CCc2ccc(C(F)(F)F)cc2)nc2c(c1-c1ccc(C(=O)N[C@@H](C)c3ccncc3)cc1)C(=O)N1CCC[C@@H]21`: 85%, 68% and 0%.
The like results for `COc1cccc(OC)c1-c1ccccc1NC(=O)N1CCCc2cc(C)ccc21` were, in that order, 82%, 84% and 51%.
For the compound `CCCc1cn2c3c(cc(C(=O)N[C@@H](Cc4ccccc4)[C@H](O)CNC4CCCCC4)cc13)N(C)S(=O)(=O)CC2.O=CO`, the Inhibition in the test with Plasmodium falciparum [1] is reported as 99%; with Plasmodium falciparum [2], 98%; in the test with HepG2, 3%.
The matching figures for `CCCNCc1ccc(-c2ccc(CN(CCOC)C(=O)c3ccco3)cc2)nc1.O=C(O)C(F)(F)F`: 91%, 21% and 1%.
The matching figures for `CCNc1cc(C)nc(Nc2ccc(C)cc2)n1`: 100%, 85% and 12%.
The like results for `CCCCN(CCCC)/C(=N/C(=N)NCc1ccc(Cl)c(Cl)c1)NCCCCCCN/C(=N\C(=N)NCc1ccc(Cl)c(Cl)c1)N(CCCC)CCCC` were, in that order, 100%, 96% and 9%.
For the compound `COc1cccc(C2CCCN(CCCCNC(=O)c3ccc(NC(=O)c4ccc(Cl)cc4)cc3)C2)c1` (stereo not given), the values for the Inhibition in the test on Plasmodium falciparum [1], with Plasmodium falciparum [2] and in the test on HepG2 were 95%, 6% and 24%, respectively.
Take `O=C(Nc1cccc(C(F)(F)F)c1)c1cccc(S(=O)(=O)NCC2CCN(CC3CCCCC3)CC2)c1.O=C(O)C(F)(F)F`: the Inhibition worked out at 97% with Plasmodium falciparum [1], 5% in the test with Plasmodium falciparum [2] and 27% in the test on HepG2.
On to `CC(C)CCN1CCC(Oc2ccc(NC(=O)c3cccs3)cc2Cl)C1.O=C(O)C(F)(F)F` (stereo not given), for which the Inhibition in the test with Plasmodium falciparum [1] stood at 94%; with Plasmodium falciparum [2], 93%; in the test on HepG2, 17%.
The like results for `CCN1CCN(c2cc(C)c3cc(NC(=O)c4ccc(Br)o4)ccc3n2)CC1` were, in that order, 98%, 13% and 0%.
Consider `COc1cc2nc(N3CCC(CNC(=O)c4ccc(-c5ccc(C(=O)N(C)C)cc5)c(OCCO)c4)CC3)nc(N)c2cc1OC`, for which the Inhibition turned out to be 96% with Plasmodium falciparum [1], 18% in the test with Plasmodium falciparum [2] and 10% in the test with HepG2.
The like results for `O=C(Nc1ccccc1Cl)N(Cc1cc(Cl)cc(Cl)c1)CC(O)COc1ccc(Cl)c(F)c1` (stereo not given) were, in that order, 93%, 17% and 0%.
The matching figures for `CN1CCCC1CCNc1ncc2c(-c3ccc(NC(=O)Nc4cc(C(F)(F)F)ccc4F)cc3)nn(C)c2n1.O=C(O)C(F)(F)F` (stereo not given): 96%, 72% and 74%.
For `Clc1ccc(CNc2ccnc(NCCc3coc4ccccc34)n2)c(Cl)c1`, the Inhibition with Plasmodium falciparum [1] amounted to 86%; in the test with Plasmodium falciparum [2], 39%; in the test with HepG2, 26%.
As to `O=C(/C=C/c1ccc(Cl)c(Cl)c1)N1CCC(CNCc2cccc3cc[nH]c23)CC1`, the Inhibition amounted to 85% in the test with Plasmodium falciparum [1], 14% in the test with Plasmodium falciparum [2] and 1% with HepG2.
The matching figures for `CN1CCN(Cc2ccc(-c3ccc4c(Nc5ccc(Cl)cc5F)ccnc4c3)o2)CC1`: 100%, 100% and 47%.
The like results for `N=C(/N=C(/NCCCCCCN/C(=N/C(=N)NCc1ccc(Cl)c(Cl)c1)N1CCCCC1)N1CCCCC1)NCc1ccc(Cl)c(Cl)c1` were, in that order, 100%, 99% and 6%.
The matching figures for `CCCc1cn2c3c(cc(C(=O)N[C@@H](Cc4ccccc4)[C@H](O)CNC4CCOCC4)cc13)N(CC)S(=O)(=O)CC2.O=CO`: 97%, 98% and 2%.
Turning to `O=C(Nc1ccsc1)Nc1cccc(-c2cccc(-c3nc4cc(C(F)(F)F)ccc4[nH]3)c2)c1`, the values for the Inhibition in the test with Plasmodium falciparum [1], in the test with Plasmodium falciparum [2] and with HepG2 were 100%, 100% and 76%, respectively.
`O=C(NCCCCN1CCC(c2ccc3c(c2OCCN2CCCC2=O)CCCC3)CC1)c1ccc(-c2ccc(C(F)(F)F)cc2)cc1`: the results for the Inhibition in the test with Plasmodium falciparum [1], in the test with Plasmodium falciparum [2] and in the test on HepG2 were 88%, 1% and 56%, respectively.
The matching figures for `Nc1cccc(CNCc2cccc(-c3csc(-c4nc5ccccc5[nH]4)c3)c2)c1.O=C(O)C(F)(F)F`: 100%, 63% and 13%.
The matching figures for `OC1CCN(c2cc(-c3ccccn3)nc(-c3ccccn3)n2)CC1`: 83%, 97% and 43%.
The like results for `COc1ccc(OC)c(Cc2cnc3nc(N)[nH]c(=O)c3c2C)c1` were, in that order, 98%, 4% and 62%.
On to `CCNc1cc(C(=O)N[C@@H](Cc2ccccc2)[C@H](O)CNC2CCC(F)(F)CC2)c(F)c(N2CCCCS2(=O)=O)c1.O=CO`, for which the values for the Inhibition with Plasmodium falciparum [1], in the test with Plasmodium falciparum [2] and in the test with HepG2 were 100%, 97% and 0%, respectively.
The matching figures for `CCOC(=O)C1CCN(CCCNC(=O)/C(=C/C=C/c2cc3cc(Cl)c(Cl)cc3[nH]2)OC)CC1`: 87%, 78% and 23%.
The matching figures for `CCN(c1ccccc1)S(=O)(=O)c1ccc(NC(=O)c2cc(-c3cc(C)ccc3O)n[nH]2)cc1`: 99%, 55% and 49%.
The matching figures for `Oc1ccc(OCc2ccccn2)cc1`: 98%, 0% and 5%.
Consider `Cl.OC(c1cccc(OCc2ccccc2)c1)C1CN(CCc2ccccc2)CCC1(O)c1ccccc1` (stereo not given), for which the figures for the Inhibition in the test with Plasmodium falciparum [1], in the test on Plasmodium falciparum [2] and in the test with HepG2 were 98%, 98% and 7%, respectively.

The values are drawn from ChEMBL document CHEMBL1157539, “Thousands of chemical starting points for antimalarial lead identification” (Nature, 2010).
